What is called AC50 is the midpoint of the concentration-response curve, whichever way the signal moves.

“And” between values parts separate entries of the source, which are not always exact repeats. Equal values may be shown once. Results filed as inconclusive are left out. A structure can be active in one record and inactive in another. The source made the active and inactive calls. How the source made its calls: active means hit-call score of the fitted dose curve at least 0.9, where 1 is the maximum; inconclusive means response in the unintended direction; inactive means score below 0.9.

The target of experiment [1] is zebrafish Estrogen Receptor (ER1), esr1 (gene 259252) (UniProt P57717). Description: ATG_zfER1_XSP2: Attagene TRANS-FACTORIAL Multi-Species (XSP2) HepG2 Assay for zebrafish Estrogen Receptor (ER1) (AID 2283816). The gist of the method: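 After 24 h compound exposure, RNA from transfected HepG2 cells was reverse-transcribed and reporter transcripts resolved by capillary electrophoresis. The TRANS format reads exogenous zebrafish ER1-Gal4 chimera activity on GAL4-UAS elements; gain of signal against DMSO.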
Sequence of zebrafish Estrogen Receptor (ER1), esr1 (gene 259252) (P57717 whole entry, looked up, the tested form may be a part): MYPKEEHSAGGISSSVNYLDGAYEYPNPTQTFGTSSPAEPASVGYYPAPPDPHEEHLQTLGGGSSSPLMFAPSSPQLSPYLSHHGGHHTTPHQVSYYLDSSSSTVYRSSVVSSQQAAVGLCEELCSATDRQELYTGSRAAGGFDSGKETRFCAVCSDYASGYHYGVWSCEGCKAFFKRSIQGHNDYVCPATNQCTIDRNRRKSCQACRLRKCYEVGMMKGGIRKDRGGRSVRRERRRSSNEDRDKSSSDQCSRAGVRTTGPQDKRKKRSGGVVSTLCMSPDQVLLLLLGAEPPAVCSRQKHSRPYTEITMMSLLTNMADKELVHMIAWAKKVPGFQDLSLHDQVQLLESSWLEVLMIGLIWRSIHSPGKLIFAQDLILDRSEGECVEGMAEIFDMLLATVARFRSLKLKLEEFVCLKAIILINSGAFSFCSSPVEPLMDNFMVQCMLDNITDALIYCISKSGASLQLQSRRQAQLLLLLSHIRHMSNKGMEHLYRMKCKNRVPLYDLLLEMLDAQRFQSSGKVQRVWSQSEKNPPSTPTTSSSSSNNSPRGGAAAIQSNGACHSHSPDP

In experiment [2] the target is chicken Estrogen Receptor (ERa), ESR1 (gene 396099) (UniProt P06212). Description: ATG_chERa_XSP2: Attagene TRANS-FACTORIAL Multi-Species (XSP2) HepG2 Assay for chicken Estrogen Receptor (ERa) (AID 2283817).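 Further: actives raise reporter signal above DMSO so AC50 reflects ER activation.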 The gist of the method: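 Exogenous chicken ERa-Gal4 chimera activity was assessed in transfected human liver HepG2 cells after 24 h of treatment. Induced reporter mRNA was quantified fluorescently by capillary electrophoresis, with DMSO as baseline.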
Sequence of chicken Estrogen Receptor (ERa), ESR1 (gene 396099) (P06212 whole entry, looked up, the tested form may be a part): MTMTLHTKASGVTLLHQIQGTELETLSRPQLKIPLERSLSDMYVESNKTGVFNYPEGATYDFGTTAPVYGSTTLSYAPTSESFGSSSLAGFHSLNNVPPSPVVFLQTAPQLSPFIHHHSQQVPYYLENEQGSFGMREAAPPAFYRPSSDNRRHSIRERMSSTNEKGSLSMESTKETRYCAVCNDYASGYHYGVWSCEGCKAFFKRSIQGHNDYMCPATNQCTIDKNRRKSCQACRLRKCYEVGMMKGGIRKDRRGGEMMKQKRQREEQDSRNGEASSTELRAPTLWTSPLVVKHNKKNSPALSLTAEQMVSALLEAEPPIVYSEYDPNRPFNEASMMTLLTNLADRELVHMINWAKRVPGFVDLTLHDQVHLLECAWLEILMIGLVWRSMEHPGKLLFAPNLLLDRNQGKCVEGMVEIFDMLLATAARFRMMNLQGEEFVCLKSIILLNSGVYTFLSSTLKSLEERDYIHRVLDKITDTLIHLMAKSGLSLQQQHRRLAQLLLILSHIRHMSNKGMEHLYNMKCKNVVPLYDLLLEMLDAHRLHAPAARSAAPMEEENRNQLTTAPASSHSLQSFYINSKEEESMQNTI

Experiment [3] concerns zebrafish Estrogen Receptor (ER2a), gene 317734. Description: ATG_zfER2a_XSP2: Attagene TRANS-FACTORIAL Multi-Species (XSP2) HepG2 Assay for zebrafish Estrogen Receptor (ER2a) (AID 2283818).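 Further: hits raise reporter mRNA so AC50 reflects activation of zebrafish ER2a.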 The gist of the method:
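Multiplexed trans-reporter readout: RT-PCR then capillary electrophoresis of reporter transcripts after 24 h compound treatment. Human HepG2 carries transfected zebrafish ER2a-Gal4 chimera; 3 nM 6-alpha-fluorotestosterone plus 1.5 nM norgestrel present. Induction scored against DMSO.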

Experiment [4] deals with frog Estrogen Receptor (ER), gene 398734. Description: ATG_frER1_XSP2: Attagene TRANS-FACTORIAL Multi-Species (XSP2) HepG2 Assay for frog Estrogen Receptor (ER) (AID 2283821).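 Further: hits raise reporter mRNA above DMSO baseline so potency means agonist or activator.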 The gist of the method: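 Gain-of-signal mRNA reporter assay, HepG2 human liver cells, 24 h dosing; transcripts read by fluorescent RT-PCR fragment analysis, DMSO as negative control.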
The subject of experiment [5] is zebrafish Estrogen Receptor (ER2b), gene 317733. Description: ATG_zfER2b_XSP2: Attagene TRANS-FACTORIAL Multi-Species (XSP2) HepG2 Assay for zebrafish Estrogen Receptor (ER2b) (AID 2283823).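 Further: fitted upward as reporter gain over DMSO so potency reflects activation.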 The gist of the method:
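Transfect HepG2 with GAL4-UAS reporter constructs; dose chemicals, 24 h; isolate RNA, RT-PCR, FAM-label, HpaI digest; capillary electrophoresis. Gain-of-signal vs DMSO.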

Experiment [6] in a line: ATG_M_32_XSP2: Attagene TRANS-FACTORIAL Multi-Species (XSP2) HepG2 Assay for M19 Transcription Factor (Internal Marker) (AID 2283826). The gist of the method:
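Read-out: fluorescent reporter mRNA fragments resolved by capillary electrophoresis after RT-PCR, gain-of-signal versus DMSO baseline. Cells were human HepG2 carrying transfected multi-reporter units, exposed 24 h. Medium contained 3 nM 6-alpha-fluorotestosterone plus 1.5 nM norgestrel.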

Experiment [7] relates to turtle Androgen Receptor (AR), gene 101947425. Description: ATG_trAR_XSP2: Attagene TRANS-FACTORIAL Multi-Species (XSP2) HepG2 Assay for turtle Androgen Receptor (AR) (AID 2283815). How it is done: ATG_XSP2_multi-species_TRANS is a cell-based, multiplexed assay created by modifying the existing Attagene TRANS-FACTORIAL system to include a panel of nuclear receptors from some or all the following species: human (Homo sapiens), mouse (Mus musculus), frog (Xenopus laevis), zebrafish (Danio rerio), chicken (Gallus gallus), and turtle (Chrysemys picta). The […] format uses HepG2, a human liver cell line, with measurements taken at 24 hours after chemical dosing in a 24-well plate. Xsp2 included 3 nM 6-alpha-fluorotestosterone and 1.5 nM norgestrel to stimulate the androgen receptor.ATG_trAR_XSP2 is one of 29 assay components measured or calculated from the ATG_XSP2_multi-species_TRANS assay. It is designed to make measurements of mRNA induction, a form of inducible reporter, as detected with fluorescence intensity signals by Reverse transcription polymerase chain reaction (RT-PCR) and Capillary electrophoresis technology.The assay endpoint ATG_trAR_XSP2 was analyzed in the positive analysis fitting direction relative to DMSO as the negative control and baseline of activity. […] Furthermore, this assay endpoint can be referred to as a primary readout, because this assay has produced multiple assay endpoints where this one serves a reporter gene function. […]

The test system of experiment [8] is chicken Androgen Receptor (AR), gene 422165. Description: ATG_chAR_XSP2: Attagene TRANS-FACTORIAL Multi-Species (XSP2) HepG2 Assay for chicken Androgen Receptor (AR) (AID 2283819).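 Further: hits raise reporter mRNA above DMSO so potency is for activation.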 The gist of the method:
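Readout is reporter mRNA induction via RT-PCR/capillary electrophoresis after 24 h chemical exposure, positive direction relative to DMSO. Transiently transfected HepG2 express chimeric chicken AR–GAL4; AR stimulated by 3 nM 6-alpha-fluorotestosterone and 1.5 nM norgestrel.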

Experiment [9] can be described thus: ATG_M_19_XSP2: Attagene TRANS-FACTORIAL Multi-Species (XSP2) HepG2 Assay for M32 Transcription Factor (Internal Marker) (AID 2283822). The gist of the method:
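Internal background marker in a multi-species nuclear receptor TRANS panel: transfected HepG2 cells exposed 24 h, with 3 nM 6-alpha-fluorotestosterone and 1.5 nM norgestrel present. Readout is RT-PCR of reporter transcripts resolved by capillary electrophoresis, gain-of-signal versus DMSO.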

Experiment [10] deals with zebrafish Androgen Receptor (AR), gene 100005148. Description: ATG_zfAR_XSP2: Attagene TRANS-FACTORIAL Multi-Species (XSP2) HepG2 Assay for zebrafish Androgen Receptor (AR) (AID 2283825).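 Further: hits raise reporter mRNA above DMSO so AC50 reflects agonist-type gain.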 The gist of the method: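 After 24 h compound exposure in medium with 3 nM 6-alpha-fluorotestosterone plus 1.5 nM norgestrel, HepG2 cells carrying zebrafish AR–GAL4 reporter constructs were assessed for reporter mRNA gain by RT-PCR and capillary electrophoresis.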

Regarding `CCC(=O)Nc1ccc(Cl)c(Cl)c1`, the call in experiment [1], in experiment [2], in experiment [3], in experiment [4] and in experiment [5] was inactive. Also, the results for the AC50 in experiment [4] and in experiment [5] were 38 µM (active) and 170 µM (active), respectively.

Regarding `C#CC(C)(C)NC(=O)c1cc(Cl)cc(Cl)c1`, the concentration at half-maximal activity (AC50) was 3.34 µM (active) in [2] and 27.6 µM (active) in experiment [4]. Also, the result in experiment [3], in experiment [5] and in experiment [6] was inactive.

Consider `C#CCC1=C(C)C(OC(=O)C2C(C=C(C)C)C2(C)C)CC1=O` (stereo not drawn), for which the result in [1], in [3], in experiment [4] and in experiment [5] was inactive.

Regarding `CCOP(=S)(OCC)Oc1ccc2c(C)c(Cl)c(=O)oc2c1`, the compound was classed as inactive in experiment [2], in [3], in experiment [4] and in [6]. For the same compound, in experiment [5], the AC50 was 100 µM (active).

With `CCc1cccc(C)c1N(C(=O)CCl)C(C)COC` (stereo not drawn), the compound was classed as inactive in experiment [7], in experiment [1], in experiment [2], in [8], in [5] and in [6].

On to `CCC(CC)Nc1c([N+](=O)[O-])cc(C)c(C)c1[N+](=O)[O-]`, for which the AC50 in experiment [1] was 7.37 µM (active); in [2], 5.63 µM (active) and 4.3 µM (active); in experiment [4] it was 3.96 µM (active) and 5.7 µM (active); in experiment [5], 18.1 µM (active) and 7.12 µM (active). In addition, the outcome in experiment [1], in experiment [3] and in experiment [6] was inactive.

For the compound `CCCOCC(=Nc1ccc(Cl)cc1C(F)(F)F)n1ccnc1`, the compound was called inactive in experiment [1], in experiment [2], in experiment [3], in [4] and in experiment [6]. In addition, in [5], the AC50 is 39.8 µM (active).

As for `CCOP(=O)(NC(C)C)Oc1ccc(SC)c(C)c1` (stereo not drawn), the result in experiment [1], in experiment [2], in experiment [3] and in [6] was inactive. The AC50 in [2] is 31.1 µM (active); in [3] it was 100 µM (active); in [4], 148 µM (active) and 8.45 µM (active); in experiment [5], 65.5 µM (active) and 43.8 µM (active).

As for `Nc1c(Cl)cc([N+](=O)[O-])cc1Cl`, the outcome in [1], in experiment [2], in experiment [3], in experiment [4], in experiment [9] and in [6] was inactive. Further, the AC50 is 26.8 µM (active) in experiment [2]; 25.3 µM (active) and 49.6 µM (active) in experiment [5].

For the compound `COc1ccc(C(=CC(=O)N2CCOCC2)c2ccc(Cl)cc2)cc1OC`, the half-maximal activity concentration (AC50) in [1] is 58.2 µM (active); in experiment [5] it was 100 µM (active) and 54.2 µM (active). Moreover, the compound was called inactive in experiment [1], in [2], in experiment [3], in experiment [4] and in [10].

For the origin of these results see PubChem BioAssay (EPA / NIEHS).
